Experimental findings from PubChem BioAssay AID651815 (National Center for Advancing Translational Sciences (NCATS), 2012) are described below.

Screen size: about 2,100 compounds; about 1,100 (52%) were called active. Inconclusive results (about 29%) are left out. Calls follow the shape of the dose curve; as a rule, active = well fitted inhibition curve with a large enough effect; inconclusive = small, poorly fitted or top-dose-only effect; inactive = no such curve, though single readings can be large or run the other way. The set was probably picked from earlier hits. This is one part of the list.
Potency is read from the fitted curve at half-maximal effect.

DNA dC->dU-editing enzyme APOBEC-3F (Homo sapiens), sequence (Q8IUX4 whole entry, looked up): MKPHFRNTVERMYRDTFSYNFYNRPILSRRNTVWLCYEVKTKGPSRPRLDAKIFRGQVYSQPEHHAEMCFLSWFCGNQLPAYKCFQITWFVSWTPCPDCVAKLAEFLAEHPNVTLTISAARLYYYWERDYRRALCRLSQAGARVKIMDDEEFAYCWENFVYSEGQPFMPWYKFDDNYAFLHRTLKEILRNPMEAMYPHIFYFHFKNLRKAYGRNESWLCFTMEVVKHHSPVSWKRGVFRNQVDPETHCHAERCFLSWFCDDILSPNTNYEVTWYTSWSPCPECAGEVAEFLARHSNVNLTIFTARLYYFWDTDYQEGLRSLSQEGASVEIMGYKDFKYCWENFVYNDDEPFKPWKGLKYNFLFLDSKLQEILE

For this assay, the target named is DNA dC->dU-editing enzyme APOBEC-3F (Homo sapiens) (UniProt Q8IUX4). In words: qHTS for inhibitors of Vif-A3F interactions: Cherry picks counterscreen. Also: nearly all actives have a fitted effect of over 65% in size. To be noted: HeLa A3F-eYFP/Vif cells, eYFP fluorescence, 24 h; series mostly up to 46.1 µM. From the text:
The recent discovery and characterization of host restriction factors, which provide a potent defense to invading retroviruses, has provided new targets for antiviral drug development. APOBEC3G (A3G) and APOBEC3F (A3F) are potent cytidine deaminases that block HIV-1 replication; HIV-1 expresses the Vif protein, which counteracts A3G and A3F by binding to them and inducing their proteasomal degradation. The Vif-A3G and Vif-A3F interactions provide two potential targets for development of small molecules which can interfere with the ability of Vif to degrade A3G or A3F. […] To identify inhibitors that can interfere with Vif mediated degradation of A3G and A3F, we have developed Hela cell lines that stably express A3G or A3F tagged with eYFP at the C-terminal end (A3G-eYFP or A3F-eYFP, respectively) and Vif. In the absence of an inhibitor, Vif induces degradation of A3G-eYFP and A3F-eYFP, and the cells are not fluorescent. In the presence of an inhibitor, it is expected that Vif will be unable to degrade A3G-eYFP and/or A3F-eYFP, resulting in an increase in yellow fluorescence. In this counterscreen assay, Vif A3F was screened against the cherry picks ordered from the MLSMR. NIH Chemical Genomics Center [NCGC] NIH Molecular Libraries Probe Centers Network [MLPCN] MLPCN Grant: MH093245 Assay Submitter (PI): Vinay Pathak, National Cancer Institute
A3F-Vif cells were harvested from T225 flask and resuspended in phenol free OPTI-MEM medium with 5% FBS. Then 5 uL of 140,000 cells/mL resuspended cells was dispensed into each well of low base Aurora COC 1,536-well plates (black walled, clear bottom) using a Multidrop Combi dispenser. After overnight culture at 37 deg C with 5% CO2, a total of 23 nL of compounds at 5 selected concentrations from the NPC or positive control (2 mM stock of MG132) in DMSO was transferred to each well of the assay plate using a pintool (Kalypsys, San Diego, CA), and the plates were further incubated at 37 deg C with 5% CO2 for 24 hours. After that, the plates were measured on Acumen Explorer (TTP Lab Tech). The fluorescence was detected by 488 nm/Ex and […].
On the technique in general: In qHTS, concentration-response curves come from the screen itself.
`CCN(CC)c1ccc2cc(-c3nnc(-c4cccc(Cl)c4)o3)c(=O)oc2c1`: the Potency was 0.206 µM (active).

In the case of `CC(=O)c1cccc(NC(=O)/C=C/c2ccc([N+](=O)[O-])s2)c1`, the Potency was 16.4 µM (active). The figure for `Fc1ccccc1Nc1nc2ccccc2n2nnnc12` is 14.6 µM (active); for `C/C(=N\NC(N)=S)C12CC3CC(CC(C3)C1)C2` it is “inactive”. As for `O=C(CCl)N1c2ccccc2Oc2ccc3ccccc3c21`, the Potency was 14 µM (active).

As to `O=C(CSc1n[nH]c(-c2ccccn2)n1)Nc1ccc(Cl)cc1`, the Potency result is “inactive”. For `CCCCOc1ccc(-c2cc(C(F)(F)F)c(C#N)c(SCC(=O)O)n2)cc1`, the Potency is 18.4 µM (active).

For `CC(/C=N/NC(=O)c1cc(-c2ccccc2)nc2ccccc12)=C\c1ccco1`, the Potency is 3.14 µM (active). The figure for `Cc1nnc(N2C(=O)c3cccc4c([N+](=O)[O-])ccc(c34)C2=O)s1` is 20.6 µM (active); for `CCOc1cc(N(CC)CC)ccc1/C=C(/C#N)c1nc2ccccc2[nH]1` it is “inactive”; for `CCOc1ccc(NC(=O)/C(C#N)=C/c2ccc(N3CCCC3)c(C)c2)cc1` it is 5.8 µM (active). The figure for `CN(C)c1ccc(/C=C(/C#N)C(=O)Nc2nc3c(s2)CCN(Cc2ccccc2)C3)cc1` is 0.314 µM (active); for `C=CCN1C=CC(=CC=C(C#N)C#N)C=C1` it is 17.7 µM (active); for `COc1ccc(NC(=O)C2(C)Cc3c(-c4cccc(NC(C)=O)c4)ccnc3O2)cc1` (centres undefined) it is 2.8 µM (active).

With `CCOc1cc(/C=C(\C#N)c2nc(-c3cccs3)c(NC(C)=O)s2)ccc1O`, the Potency result was “inactive”. The figure for `N#C/C(=C/c1cccs1)c1ccccn1` is 15.8 µM (active); for `S=C(NN=Cc1ccccn1)Nc1ccccn1` it is “inactive”.

For `CCOC(=O)c1c(-c2ccc(C)cc2)csc1NC(=O)/C(C#N)=C/c1ccc(O)c(OC)c1`, the Potency entry was “inactive”. Regarding `CCN(CC)c1ccc(/C=C2\C(=N)N3N=C(CC(=O)N4CCOCC4)SC3=NC2=O)cc1`, the Potency is 0.0353 µM (active). `COc1cccc(C(=O)c2sc3nc(-c4ccccc4)cc(C(F)(F)F)c3c2N)c1`: the Potency is 2.06 µM (active). Turning to `CCOC(=O)Cc1csc(NC(=O)c2sc3nc4c(C)cc(C)cc4cc3c2N)n1`, the Potency was 16.4 µM (active). Regarding `COc1ccc2oc(=N)c(C(=O)Nc3ccc(F)cc3)cc2c1`, the Potency was 7.31 µM (active).

In the case of `COc1ccc(C)cc1NCc1cc(=O)oc2cc(-c3ccccc3)c(O)cc12`, the Potency entry was “inactive”. For the compound `COc1ccc(-c2cc(-c3nnc(COC(=O)c4ccncc4)o3)c3ccccc3n2)cc1OC`, the Potency result is “inactive”. As to `Cc1ccc(-c2ccc(/C=N/NC(N)=S)o2)cc1`, the Potency result was “inactive”. Consider `COc1cc(C2Nc3ccc4ncccc4c3C3=C2C(=O)CCC3)cc(OC)c1O` (centres undefined), for which the Potency was 15.8 µM (active). With `NC(=S)N/N=C/c1cccc(O)c1O`, the Potency entry was “inactive”. For the compound `CCOc1ccccc1NC(=O)Cn1nnc(C(=O)NCc2cccs2)c1N`, the Potency was 1.46 µM (active). With `COc1cccc(-c2ccc3c(N)c(C(=O)c4ccc(Br)cc4)sc3n2)c1`, the Potency is 23.1 µM (active).

As for `COc1ccc(Cl)cc1NC(=O)CSc1nc2c([nH]c3ccccc32)c(=O)n1-c1ccccc1`, the Potency is 25.9 µM (active). `N#CC(C#N)=C1C=C2C=C(N3CCOCC3)CCC2CC1` (centres undefined): the Potency entry is “inactive”. Take `CC1CC(C)CN(CC(=O)c2c[nH]c3ccccc23)C1` (centres undefined): the Potency is 20.6 µM (active). Consider `COc1cc2c(cc1OC)CN(C(=O)c1cc(=O)c3ccccc3o1)CC2`, for which the Potency was 11.2 µM (active). As for `Cc1cc(=O)oc2cc(OCC(=O)N3c4ccccc4CC3C)ccc12` (centres undefined), the Potency is 3.53 µM (active). The figure for `Cc1ccc2ccc3cc(C(=O)Nc4ccc(C)c(F)c4)nc3c2[nH]1` is 18.4 µM (active). Consider `CCC(=O)NC(c1ccc(OC)cc1)c1c(O)ccc2ccccc12` (centres undefined), for which the Potency was 6.27 µM (active).

In the case of `COc1cccc(N2CC(O)=C(c3nc4ccccc4s3)C2=N)c1`, the Potency is 7.9 µM (active). On to `Cc1cc(C)cc(NC(=O)Cn2cc(C(=O)C3CCCCC3)c3ccccc32)c1`, for which the Potency was 16.4 µM (active). The figure for `CCCNC(=O)c1ccccc1NC(=O)c1ccc2c(c1)NC(=O)C(C)S2` (centres undefined) is 6.27 µM (active); for `Cc1ccc(/C=N/NC(=O)c2ccc3ccccc3c2)s1` it is 2.23 µM (active); for `COc1ccc(/C=N/NC(=O)c2ccccc2Cl)cc1CSc1nc2ccccc2s1` it is 4.44 µM (active). The figure for `CC(=O)Nc1sc(/C(C#N)=C/c2ccc(Cl)c(Cl)c2)nc1-c1ccc(C)cc1` is 2.59 µM (active). As to `COc1ccc2oc(-c3ccccc3[N+](=O)[O-])cc(=O)c2c1`, the Potency was 6.27 µM (active). As for `Cc1ccc(S(=O)(=O)N2CCN(C(=O)CSC(=S)N3CCCC3)CC2)c(C)c1`, the Potency result was “inactive”. Take `CC(=O)c1ccc2cccc3c2c1N=CN3C`: the Potency was 12.5 µM (active).

On to `CCCN(C(=O)CSc1n[nH]c(-c2ccc(OC)cc2)n1)c1c(N)n(Cc2ccccc2)c(=O)[nH]c1=O`, for which the Potency result is “inactive”. With `O=C(O)c1ccc(NS(=O)(=O)c2cccc(C(=O)Nc3ccccc3[N+](=O)[O-])c2)cc1`, the Potency result was “inactive”. The figure for `COc1ccc(-c2ccc3c(c2)S(=O)(=O)c2cccc(C(=O)NCCOc4ccccc4)c2C3=O)cc1OC` is 14 µM (active). As to `C/C(CC(=O)NCc1ccc(Cl)cc1)=N\NC(=O)COc1ccc(C)cc1Br`, the Potency was 15.8 µM (active). Regarding `CCOC(=O)c1c(Nc2ccc(Cl)cc2)sc(/C=C2\C=Nc3ccccc32)c1O`, the Potency is 14.6 µM (active).

For the compound `Cc1nnc(NC(=O)CSc2nc(C(C)C)nc3ccccc23)s1`, the Potency is 8.86 µM (active). Take `O=C(Nc1ccc(Oc2ccc(NC(=O)Nc3ccccc3Cl)cc2)cc1)Nc1ccccc1Cl`: the Potency is 18.4 µM (active).

As for `CCNC(=S)N/N=C(\C)c1ccc(N2CCOCC2)cc1`, the Potency result is “inactive”. Take `Cc1cccc(N=C2NC(=O)/C(=C/c3cccn3C)S2)c1`: the Potency entry was “inactive”. The figure for `O=C(N/N=C\C=C\c1ccc([N+](=O)[O-])o1)c1cccs1` is 15.8 µM (active); for `CCN(CCCN(C)C)c1ccc(/C=C/c2ccnc3ccccc23)cc1` it is 20.6 µM (active); for `Cc1cccc2cc3c(N)c(C(=O)N4CCc5ccccc54)sc3nc12` it is 6.51 µM (active). Regarding `COc1cnc(-c2ccccn2)nc1Oc1ccc(F)cc1F`, the Potency result was “inactive”. For the compound `CC(C)c1ccc(NC(=O)Nc2cnccn2)cc1`, the Potency is 17.7 µM (active).

As to `COc1ccc(-c2cnnc(N/N=C/c3ccc(O)c(OC)c3)n2)cc1`, the Potency is 9.94 µM (active). Take `CN1C(=O)c2cccc(NCCCN3C(=O)c4ccccc4C3=O)c2C1=O`: the Potency was 18.4 µM (active). For `Nc1c(C(=O)N/N=C/c2ccc(F)cc2)oc2nc(-c3ccccc3)cc(-c3ccco3)c12`, the Potency is 14 µM (active). As to `Cc1ccc(NC(=O)CSc2n[nH]c(-c3ccccn3)n2)cc1`, the Potency result was “inactive”. Regarding `CC(NC(=O)/C(C#N)=C/c1ccc([N+](=O)[O-])o1)c1ccccc1` (centres undefined), the Potency is 18.4 µM (active). Turning to `COc1ccccc1N=C(C)C1=C(O)CC(c2ccccc2)CC1=O` (centres undefined), the Potency was 0.994 µM (active).

`CN(C)c1ccc(/C=C2\C(=N)N3N=C(CC(=O)N4CCCCC4)SC3=NC2=O)cc1`: the Potency is 3.26 µM (active).

For `CCOc1ccccc1C1NC(=O)c2ccccc2N1` (centres undefined), the Potency was 3.53 µM (active). Turning to `CSCC[C@H](NC(=O)[C@H](Cc1ccccc1)n1c(=O)[nH]c2ccccc2c1=O)C(=O)N1CCC[C@@H]1C(=O)O`, the Potency result is “inactive”. The entry for `COc1ccc(CCNC(=O)CC2(CC3=NS(=O)(=O)c4ccccc4N3)CCCC2)cc1OC` is “inactive”; for `CN(C)c1ccc(/C=C/C=C/c2ccnc3ccccc23)cc1` it is 3.66 µM (active); for `CCc1ccc2nc(SCC(=O)N3CC(=O)Nc4ccccc43)c(C#N)cc2c1` it is 14 µM (active). The entry for `Cc1cccc(CSc2nc(-c3cccs3)ccc2C#N)c1` is “inactive”; for `Cc1noc(C)c1COc1cccc(C(=O)OCC(=O)N2CC(=O)Nc3ccccc32)c1` it is 6.27 µM (active). In the case of `c1ccc2c(c1)Cc1cc3ccccc3nc1-2`, the Potency is 9.2 µM (active). `O=C(NC(=S)Nc1ccccc1N1CCCCC1)c1ccccc1`: the Potency result was “inactive”.

With `O=[N+]([O-])c1ccccc1SNc1ccccc1`, the Potency result is “inactive”. Turning to `COc1ccc(OC)c(/C=C/c2nc3ccccc3[nH]c2=O)c1`, the Potency is 5.8 µM (active). The entry for `Cc1cc(C)c(C(=O)N(CCN(C)C)CC2CCCN(Cc3ccccc3F)C2)o1` (centres undefined) is “inactive”; for `CC(C)OC(=O)c1cc(C(=O)c2cc(F)ccc2O)coc1=N` it is 20.6 µM (active); for `Cc1nonc1NC(=O)CSc1nc2c(C)cccc2cc1C#N` it is 16.4 µM (active). On to `Cc1c(C(=O)Nc2ccc(C(C)C)cc2)sc2nc3n(c(=O)c12)CCC3`, for which the Potency result was “inactive”. For the compound `CCOC(=O)N1CCc2c(sc3c2C(=O)NC(c2ccc(N(C)C)cc2)N3)C1` (centres undefined), the Potency is 9.2 µM (active).

`Cn1c(=O)[nH]c(=O)c2c1nc(Br)n2Cc1cccc(Br)c1`: the Potency was 9.94 µM (active). Regarding `O=C(/C=C/c1ccc(Cl)cc1)c1ccc([N+](=O)[O-])o1`, the Potency was 9.94 µM (active). As for `Cc1nc2c3cc(F)ccc3n(Cc3ccccc3F)c2s1`, the Potency is 12.5 µM (active). On to `O=C(Cc1ccccc1)N/N=C/c1ccc(-c2ccc([N+](=O)[O-])cc2)o1`, for which the Potency was 15.8 µM (active). `CCOc1ccc(NC(=O)N2CC=C(c3c[nH]c4ccccc34)CC2)cc1`: the Potency is 2.59 µM (active). Regarding `Cc1ccc(N=C2NC(=O)/C(=C/c3cccn3C)S2)cc1`, the Potency is 15.8 µM (active). Regarding `CC(=O)Nc1cccc(-c2ccnc3c2CC(C)(C(=O)NCc2cccs2)O3)c1` (centres undefined), the Potency is 4.44 µM (active).
